system: Lefty1; test: Lefty1 protein binding to printed compounds – biochemical, small-molecule microarray, 635/667 nm fluorescence, primary screen (AID 1139); conditions: fluorescence 635/667, higher = more signal

Compound	composite z-score
COCCCNC(=O)[C@@]1(c2ccc([N+](=O)[O-])cc2)CC(=O)N(C(C)C)[C@@H]1c1ccc(CO)cc1	-0.0938
CN1C(=O)C2C=CC(C(O)c3ccc(I)cc3)N(Nc3ccccc3)C2C1=O (stereo not drawn)	0.465
CCOC(=O)C1=C[C@@H](c2ccccc2)N(S(=O)(=O)c2ccc(C)cc2)[C@H]1c1ccccc1	0.543
CC1CC/C=C\[C@H]2OC34C=CCN(C(C)(C)C)C(=O)[C@H]3N(C(CO)C(C)C)C(=O)[C@@H]4C2C(=O)O1 (stereo partly drawn)	0.659
COC(=O)[C@@]1(Cc2ccc(F)cc2)[C@H]2c3cc(C(=O)N4CCCC4)n(CC4CC4)c3C[C@H]2CN1C(=O)c1ccccc1	-0.39

system: wheat germ agglutinin (Triticum aestivum), Alexa647-labelled; test: Alexa647-WGA lectin binding to printed small molecules – biochemical, small-molecule microarray, 635/667 nm fluorescence, artefact control for SMM control-protein annotation, profiling panel (AID 1140); conditions: WGA-A647 binding, 635 nm fluorescence, higher = more signal;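 further: score merges 667 nm feature emission with signal to noise over triplicate slides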

Compound	composite z-score
COCCCNC(=O)[C@@H]1c2ccccc2C(=O)N(C2Cc3ccccc3C2)[C@H]1c1ccc(CO)cc1	-0.196
COc1ccc([Si](C)(C)[C@H]2[C@H](CCO)O[C@@]3(C(=O)N(Cc4ccccc4)c4ccc(N5CCOC5=O)cc43)[C@@H]2C)cc1	0.986
C[C@@]12COC[C@]13C=C(Br)[C@H](C2)[C@@]1(CO1)C3=O	-0.388
Nc1cc(Br)ccc1C(=O)O	0.863
COC(=O)[C@@]1(Cc2ccccc2)[C@H]2c3cc(C(=O)N(C)C)n(CCn4cc([N+](=O)[O-])nc4C)c3C[C@H]2CN1C(=O)c1ccccc1	1.1
C=C(/C(=C/C[C@@H](OC(C)=O)c1ccc(CO)o1)c1cc(C(=O)OC)ccc1OC)C(C)C	0.427
CC(C)C(=C=CC[C@H](O)c1cccc(OCCO)c1)CCO	0.108
C=CCN1C(=O)[C@]2(O[C@H](CCO)[C@@H]([Si](C)(C)c3ccc(OC)cc3)[C@@H]2C)c2cc(NC(=O)c3ccc(OC)cc3)ccc21	0.286

Reference: PubChem BioAssay
